eLon inh: inhibitors of E. coli Lon protease; actives 0.42% (n = 360,000); P0A9M0; inhibition, % at 7.94 µM; purified E. coli Lon protease, fluorescence polarization; in the data active means inhibition above about 13%, passing the limit was not always enough
Bcl-xL primary: inhibitors of human Bcl-xL; Q07817; AID 2129; actives 0.7% (n = 320,000); GST-Bcl-xL / FITC-Bim BH3 peptide fluorescence polarization; inhibition, % at 10.9 µM;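 active means inhibition above the mean of all tested compounds plus 3 SD, cutoff set per campaign, cut at about 30% in these data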;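 further: inhibitors lower millipolarization by displacing the labeled peptide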
MEX-5 binding: C. elegans MEX-5 TCR-2 RNA binding activity. Q9XUB2. MEX-5/FITC-TCR2 RNA binding, fluorescence polarization; stronger effect = lower value. activity score (negative = inhibition of binding), % at 10 µM. actives 0.38% (n = 300,000);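 active means inhibition past about -25% in most replicates, and total fluorescence under double the plate's negative control median, limit read from the data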
GLD-1 RNA inh: GLD-1-TGE RNA interaction inhibition (C. elegans); Q17339; purified GLD-1 + fluorescein TGE RNA, fluorescence polarization; inhibition, % at 5.96 µM; actives 0.44% (n = 320,000); AID 2280;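 active means percent inhibition above a per-plate cutoff, the plate mean of test compounds plus 3 SD, cut at about 30% in these data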
EBV gp42 inh: inhibitors of Epstein-Barr virus glycoprotein 42 | Q1HVG2 | Fluorescence polarization binding assay, mP read-out | inhibition, % (tested at 21.74 µM) | actives 0.42% (n = 220,000) | AID 1085; in the data active means inhibition above about 50%
Target sequence (Q1HVG2 whole entry, looked up): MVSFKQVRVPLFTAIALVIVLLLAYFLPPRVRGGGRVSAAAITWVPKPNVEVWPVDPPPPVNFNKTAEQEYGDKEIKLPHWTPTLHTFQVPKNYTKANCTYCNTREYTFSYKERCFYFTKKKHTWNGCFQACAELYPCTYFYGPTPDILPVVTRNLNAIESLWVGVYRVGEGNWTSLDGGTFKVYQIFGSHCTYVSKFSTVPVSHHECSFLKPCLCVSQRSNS
Numbers stand for hits; . = inactive; ? = inconclusive; / = no result given; + = active, no number. Only some compounds are listed: those with a hit (about 1.3% of all), similar ones and a draw of the others.

SMILES	eLon inh	Bcl-xL primary	MEX-5 binding	GLD-1 RNA inh	EBV gp42 inh
Cc1ccc(S(=O)(=O)N(CC(=O)Nc2ccccc2C(=O)O)c2ccccc2)cc1	.	.	.	.	.
Cc1ccc(NC(=O)CN(C)C(=O)CSc2nnc(C)s2)cc1	.	/	/	.	/
CCc1ccc(/C=C2\Oc3c(ccc(O)c3CN3CCN(C)CC3)C2=O)cc1	.	42	/	.	.
O=C(NCCc1ccccc1)C(=O)c1c(-c2ccccc2)cc2ccccn12	.	.	.	.	.
C=CCn1c(O)c(N=Nc2ccccc2C)c2ccccc21	/	.	.	.	68
N#C/C(=C\c1ccccc1[N+](=O)[O-])C(=O)NC1CCCCC1	.	30.7	.	.	.
CCOc1ccc2nc(N3C(=O)/C(=C/c4ccc(Cl)cc4)NC3=S)sc2c1	.	/	.	/	64
COc1cccc(C(=O)N2CCN(Cc3ccc(OC)cc3OC)CC2)c1	.	.	.	.	/
O=C1/C(=N\S(=O)(=O)c2cccs2)C([n+]2cccc(Cc3ccccc3)c2)=C([O-])c2ccccc21	.	+	?	179	142
Cc1ccc(CNCc2cc3c(C(C)(C)C)nn(-c4ccccc4)c3[nH]c2=O)cc1	.	.	.	.	.
COC(=O)C1=C(C)N(Cc2ccccc2)C(=NCc2ccc(OC)cc2)N[C@H]1c1ccccc1	.	/	/	.	/
COc1ccc(-c2cc(N)n(S(=O)(=O)c3ccc(C)cc3)n2)c(OC)c1	.	48	.	.	.
CN=C1S/C(=C\c2ccc(N3CCCC3)c(F)c2)C(=O)N1C	.	.	-59	.	.
C=CCOC(=O)C(=O)/C=C/c1coc2ccccc2c1=O	.	52	.	63	.
O=C1c2cccc3c(N4CCCCC4)ccc(c23)C(=O)N1c1cccc(O)c1	.	34	.	.	.
O=C(c1ccc(O)cc1)c1ccc(O)cc1O	.	.	.	.	.
N#C/C(=C\C=C\c1ccccc1)c1nc(-c2ccc3c(c2)OCO3)cs1	.	.	.	.	155.9
Cc1sc2nc(CN3CCOCC3)nc(N3CCN(S(=O)(=O)c4ccccc4)CC3)c2c1C	.	.	/	.	/
Nc1ccc(S(=O)(=O)Nc2nccc(/C=C/c3cccc(Br)c3)n2)cc1	.	.	.	.	/
Cc1cc(=O)[nH]c(-n2[nH]c3c(c2=O)CCCC3)n1	.	66.7	.	52.6	.
CN(Cc1cccc(Cl)c1Cl)C(=O)c1cc(S(=O)(=O)N2CCOCC2)ccc1F	.	/	/	.	/
CN1CCN(C(=O)C[C@H]2C[C@H]3c4cc(NC(=O)NC5CCCCC5)ccc4O[C@H]3[C@@H](CO)O2)CC1	.	/	/	/	/
CC1CCC2(CC1)NC(=O)N(Cc1cccc(C(F)(F)F)c1)C2=O (configuration not stated)	.	.	.	.	.
COc1ccc(-c2ccc(C(=O)Nc3cccc(NS(C)(=O)=O)c3)c3occc23)c(C)c1	.	/	/	/	/
COc1ccccc1-c1cc(C(=O)O)c2c(=O)n(C)c(=O)n(Cc3ccccc3)c2n1	.	.	.	.	/
SMILES	eLon inh	Bcl-xL primary	MEX-5 binding	GLD-1 RNA inh	EBV gp42 inh
C=CCN1C(=O)/C(=C2/Sc3ccccc3N2CCCS(=O)(=O)O)SC1=S	.	.	.	.	.
Cc1cccn2c(=O)c3cc(C(=O)NCc4ccco4)c(=N)n(CCOCCO)c3nc12	.	55	.	.	75
COC(=O)/C=C1\C(=O)N(c2nc3ccc(OC)cc3s2)C(=S)N1c1ccc(F)cc1	/	.	.	.	.
CCOc1ccc(Cn2c3ccc(OC)cc3c3nc4ccccc4nc32)cc1	.	.	/	.	123.3
O=C(O)COc1ccccc1C(Nc1cccnc1)c1cc(Cl)c2cccnc2c1O (configuration not stated)	.	/	-58.7	/	.
Cc1nc2ccc(NC(=S)N3CCN(c4ccccn4)CC3)cc2nc1C	.	.	.	.	.
COc1cc(NS(=O)(=O)c2ccc(NC(=O)/C=C/C(=O)O)cc2)nc(OC)n1	.	.	.	.	/
Cc1cc2cc(CNC(=O)c3cc4ccccc4o3)ccc2n1C	/	30.6	.	39.5	.
CCOC(=O)[C@H]1[C@H]2COc3ccccc3[C@@H]2N2C(=O)CN(Cc3ccc(C)cc3)C(=O)[C@@]12C	.	/	/	91	/
